Results from the supplement of paper PMC9135407.
“And” between values parts separate entries of the source, which are not always exact repeats. Equal entries are not always repeated. Structures can show the parent of a compound that is named as a salt. Hit rate of the full screen: of about 5,800 compounds, about 620 (11%) showed activity. The full list was thinned out, with actives kept by preference. Unmarked numbers belong to inactive results.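 The calls were made as follows: active = score above a cut-off or among the top three wells of a plate; in these data no inactive exceeds 0.85.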

System: primary human hepatic stellate cells (donor 1)
Assay: scaled lipid accumulation score (0 = DMSO-like, 1 = nortriptyline-like); higher = stronger HSC inactivation (lipid re-accumulation), active = hit call of the paper
Settings: 48 h
[1] = library stock concentration: 10 mM
[2] = library stock concentration: 1 mM
[3] = library stock concentration: 80 uM
[4] = library stock concentration: 400 uM
[5] = library stock concentration: 2 mM
[6] = library stock concentration: 3.33 mM
[7] = library stock concentration: 5.9 mM

`Cc1onc(O)c1C[C@H](N)C(=O)O` was tested, and the “scaled lipid accumulation score” value [1] was ≤ 0.
For `CCCCC/C=C\C/C=C\C/C=C\C/C=C\CCCC(=O)Nc1ccc([N+](=O)[O-])cc1` [Arachidonoyl p-Nitroaniline], the “scaled lipid accumulation score” value [2] was ≤ 0.
In the case of `c1cc2ccc(N3CCNCC3)cc2cn1` [7-piperazin-1-yl-Isoquinoline (hydrochloride)], the “scaled lipid accumulation score” value [2] was ≤ 0.
`CCN1CCN(C(=O)Cc2ccc(Nc3ncc(F)c(Nc4ccc(C(=O)Nc5ccccc5Cl)cc4)n3)cc2)CC1` [Aurora A Inhibitor I] [listing 1 of 2 here] was tested, and the “scaled lipid accumulation score” value [1] was 1.24 (active).
In the case of `CCN1CCN(C(=O)Cc2ccc(Nc3ncc(F)c(Nc4ccc(C(=O)Nc5ccccc5Cl)cc4)n3)cc2)CC1`, the “scaled lipid accumulation score” value [3] was ≤ 0, the “scaled lipid accumulation score” value [4] was ≤ 0 and the “scaled lipid accumulation score” value [5] was 0.676. The “scaled lipid accumulation score” value [1] was 0.801.
In the case of `CCN1CCN(C(=O)Cc2ccc(Nc3ncc(F)c(Nc4ccc(C(=O)Nc5ccccc5Cl)cc4)n3)cc2)CC1` [Aurora A Inhibitor I] [listing 2 of 2 here], the “scaled lipid accumulation score” value [6] was 0.402.
With `NC(Cn1oc(=O)[nH]c1=O)C(=O)O` (single isomer, unassigned; (+)) [(+)-Quisqualic acid] the “scaled lipid accumulation score” value [1] was ≤ 0.
With `CN1C[C@H](CNC(=O)OCc2ccccc2)C[C@@H]2c3cccc4c3c(cn4C)C[C@H]21` [Metergoline] [listing 1 of 3 here] the “scaled lipid accumulation score” value was 1.06 (active).
In the case of `CN1C[C@H](CNC(=O)OCc2ccccc2)C[C@@H]2c3cccc4c3c(cn4C)C[C@H]21` [Metergoline] [listing 2 of 3 here], the “scaled lipid accumulation score” value [1] was 0.653.
With `CC[C@@H](CO)NC(=O)[C@@H]1C=C2c3cccc4c3c(cn4C)C[C@H]2N(C)C1` [Methysergide] the “scaled lipid accumulation score” value (library stock concentration: 5.7 mM) was ≤ 0.
With `CN1CC(CNC(=O)OCc2ccccc2)C[C@H]2c3cccc4c3c(cn4C)CC21` (stereo not given in full) [Metergoline] the “scaled lipid accumulation score” value [1] was 1.05 (active).
`CO[C@]12C[C@@H](COC(=O)c3cncc(Br)c3)CN(C)[C@@H]1Cc1cn(C)c3cccc2c13` [Nicergoline] was tested, and the “scaled lipid accumulation score” value was ≤ 0 and the “scaled lipid accumulation score” value [1] was 0.682 and 0.399.
`CC[C@@H](CO)NC(=O)[C@@H]1C=C2c3cccc4c3c(cn4C)C[C@H]2N(C)C1` [Methysergide maleate] was tested, and the “scaled lipid accumulation score” value [1] was 0.458 and 0.048.
In the case of `CN1C[C@H](CNC(=O)OCc2ccccc2)C[C@@H]2c3cccc4c3c(cn4C)C[C@H]21` [Metergoline] [listing 3 of 3 here], the “scaled lipid accumulation score” value [1] was 0.893 (active).
For `CCOC(=O)CN1C(=O)CC(C[C@@H](O)C2C[C@@H](C)C[C@H](C)C2=O)CC1=O` (stereo not given in full) [Cycloheximide-N-ethylethanoate], the “scaled lipid accumulation score” value (library stock concentration: 13.6 mM) was ≤ -0.021.
In the case of `Cc1cc([C@@H]2CCCN2C)on1` [ABT-418 hydrochloride], the “scaled lipid accumulation score” value [1] was ≤ 0.
In the case of `CCOc1ccccc1-n1c(C(C)N2CCN(C(=O)COc3ccc(Cl)cc3)CC2)nc2ccccc2c1=O` (stereo not given) [Erastin], the “scaled lipid accumulation score” value [6] was ≤ -0.009 and the “scaled lipid accumulation score” value [1] was 0.473.
For `C[N+]1(C)CCc2cc3c(cc2C1C1OC(=O)c2c1ccc1c2OCO1)OCO3` (single isomer, unassigned; (-)) [(-)-Bicuculline methobromide], the “scaled lipid accumulation score” value [1] was ≤ 0.
In the case of `O=C(O)/C=C/CO` [trans-4-Hydroxycrotonic acid], the “scaled lipid accumulation score” value [1] was 0.003.
`CCCCCCCC/C=C\CCCCCCCC(=O)Nc1ccccc1` [Oleyl Anilide] was tested, and the “scaled lipid accumulation score” value [2] was 0.024.
`CS(=O)(=O)Nc1ccc(Cc2noc(-c3ccc4[nH]cc(CCN)c4c3)n2)cc1` was tested, and the “scaled lipid accumulation score” value [1] was ≤ 0.
For `COc1ccc(CCN2CCC(Nc3nc4ccccc4n3Cc3ccc(F)cc3)CC2)cc1` [Astemizole] [listing 1 of 3 here], the “scaled lipid accumulation score” value [1] was 0.907 (active).
In the case of `COc1ccc(CCN2CCC(Nc3nc4ccccc4n3Cc3ccc(F)cc3)CC2)cc1` [Astemizole] [listing 2 of 3 here], the “scaled lipid accumulation score” value (library stock concentration: 4.4 mM) was 0.824 and 0.409 and the “scaled lipid accumulation score” value [1] was 0.475.
In the case of `COc1ccc(CCN2CCC(Nc3nc4ccccc4n3Cc3ccc(F)cc3)CC2)cc1` [Astemizole] [listing 3 of 3 here], the “scaled lipid accumulation score” value was 1 (active).
In the case of `COc1ccc(C(=O)c2c(C)n(CCN3CCOCC3)c3ccccc23)cc1` [Pravadoline], the “scaled lipid accumulation score” value (library stock concentration: 5.3 mM) was ≤ -0.006.
For `CC(=O)N[C@H]1[C@@H](O[C@@H]2O[C@H](CC(O)[C@H]3O[C@@H](n4ccc(=O)[nH]c4=O)[C@H](O)[C@@H]3O)[C@H](O)[C@H](O)[C@H]2NC(=O)/C=C/CC(C)C)O[C@H](CO)[C@@H](N)[C@@H]1O` (stereo not given in full) [Tunicamycin], the “scaled lipid accumulation score” value (library stock concentration: 7 mM) was 0.058.
With `CN1CC[C@@]2(C)c3cc(OC(=O)Nc4ccccc4)ccc3N(C)[C@@H]12` [Phenserine] the “scaled lipid accumulation score” value [1] was 0.339.
In the case of `NCCc1ccccn1`, the “scaled lipid accumulation score” value [1] was ≤ 0.
For `CCCCCCC(=O)CCCCCC/C=C/C[C@@H](O)[C@H](O)[C@@](N)(CO)C(=O)O` [Myriocin], the “scaled lipid accumulation score” value [2] was 0.023.
`O[C@H]1[C@H]2[C@H](O)CCCN2C[C@H]1O` [swainsonine] was tested, and the “scaled lipid accumulation score” value (library stock concentration: 28.9 mM) was 0.01.
For `Clc1ccc(N2CCN(Cc3c[nH]c4ncccc34)CC2)cc1` [L-745,870 trihydrochloride], the “scaled lipid accumulation score” value [1] was 0.37.
For `Cl.Clc1ccc(N2CCN(Cc3c[nH]c4ncccc34)CC2)cc1` [L-745,870 hydrochloride], the “scaled lipid accumulation score” value [1] was 0.902 (active).
In the case of `CC1=CC(=O)C2=C(C)C[C@H](O)[C@@H]3[C@H](OC(=O)[C@H]3C)[C@H]12` [Austricine hydrate], the “scaled lipid accumulation score” value was ≤ 0.
`CCCCC[C@@H](/C=C/C=C\CCCCCCCC(=O)O)OO` was tested, and the “scaled lipid accumulation score” value (library stock concentration: 100 uM) was ≤ -0.021.
With `CO[C@@H]1C=C2CCN(C)[C@@H]2C2c3cc4c(cc3C(=O)OC21)OCO4` (stereo not given in full) [Ungerine nitrate] the “scaled lipid accumulation score” value was ≤ 0.
`CCCCCCC(=O)O[C@H]1CC[C@H]2[C@@H]3CC(=O)C4=CC(=O)CC[C@]4(C)[C@H]3CC[C@]12C` [6-keto Testosterone Enanthate] was tested, and the “scaled lipid accumulation score” value [2] was 0.048.
With `O=C1Nc2ccc(Cl)cc2C(c2ccccc2Cl)=NC1O` (stereo not given) [Lorazepam] the “scaled lipid accumulation score” value [1] was ≤ 0.
For `Cl.Oc1ccc2c3c1O[C@H]1c4[nH]c5ccccc5c4C[C@@]4(O)C(C2)N(CC2CC2)CCC314` (stereo not given in full) [Naltrindole hydrochloride], the “scaled lipid accumulation score” value [1] was 1.1 (active).
`Oc1ccc2c3c1O[C@H]1c4[nH]c5c(c4C[C@@]4(O)[C@@H](C2)N(CC2CC2)CC[C@]314)C[C@@]1(O)[C@H]2Cc3ccc(O)c4c3[C@@]1(CCN2CC1CC1)[C@H]5O4` [nor-Binaltorphimine dihydrochloride] was tested, and the “scaled lipid accumulation score” value [1] was ≤ -0.055 and ≤ 0.
With `O=C(O)/C=C\C(=O)O.O=C1/C(=C/c2ccccc2)C[C@@]2(O)C3Cc4ccc(O)c5c4[C@@]2(CCN3CC2CC2)[C@H]1O5` [BNTX maleate] the “scaled lipid accumulation score” value [1] was 0.851 (active).
`O=C1CC[C@@]2(O)[C@H]3Cc4ccc(O)c5c4[C@@]2(CCN3CC2CC2)[C@H]1O5` [Naltrexone hydrochloride dihydrate] was tested, and the “scaled lipid accumulation score” value was ≤ 0.
`Cl.Oc1ccc2c3c1O[C@H]1c4[nH]c5ccccc5c4C[C@@]4(O)C(C2)N(CC2CC2)CC[C@]314` [Naltrindole hydrochloride] was tested, and the “scaled lipid accumulation score” value [1] was 1.33 (active).
For `O=C1CC[C@@]2(O)[C@H]3Cc4ccc(O)c5c4[C@@]2(CCN3CC2CC2)[C@H]1O5` [Naltrexone HCl], the “scaled lipid accumulation score” value [6] was ≤ 0, the “scaled lipid accumulation score” value [7] was ≤ -0.006 and the “scaled lipid accumulation score” value [1] was 0.025.
For `Oc1ccc2c3c1O[C@H]1c4[nH]c5ccccc5c4C[C@@]4(O)[C@@H](C2)N(CC2CC2)CC[C@]314` [Naltrindole], the “scaled lipid accumulation score” value [1] was 0.713.
For `O=C1CC[C@@]2(O)[C@H]3Cc4ccc(O)c5c4[C@@]2(CCN3CC2CC2)[C@H]1O5` [Naltrexone hydrochloride], the “scaled lipid accumulation score” value [7] was 0.019 and the “scaled lipid accumulation score” value [1] was ≤ -0.045 and ≤ -0.027.
For `Oc1ccc2c3c1O[C@H]1c4[nH]c5ccccc5c4C[C@@]4(O)[C@@H](C2)N(CC2CC2)CC[C@]314` [Naltrindole HCl], the “scaled lipid accumulation score” value (library stock concentration: 4.8 mM) was 0.264.
In the case of `C=C(C)CN1CC[C@@]23c4c5ccc(O)c4O[C@H]2c2[nH]c4ccccc4c2C[C@]3(O)C1C5` [SDM25N hydrochloride], the “scaled lipid accumulation score” value [1] was 0.625.
`O=C1/C(=C/c2ccccc2)C[C@@]2(O)[C@H]3Cc4ccc(O)c5c4[C@@]2(CCN3CC2CC2)[C@H]1O5` [BNTX maleate salt hydrate] was tested, and the “scaled lipid accumulation score” value [1] was ≤ -0.006.
For `CCCCCCC(C)(C)c1ccc([C@@H]2C[C@H](O)CC[C@H]2CCCO)c(O)c1`, the “scaled lipid accumulation score” value [2] was 0.004.
`CN/C(=N\S(=O)(=O)c1ccc(Cl)cc1)N1C[C@H](c2ccccc2)C(c2ccc(Cl)cc2)=N1` was tested, and the “scaled lipid accumulation score” value [2] was ≤ 0.
In the case of `COC[C@H]1OC(=O)c2coc3c2[C@@]1(C)C1=C(C3=O)[C@@H]2CCC(=O)[C@@]2(C)C[C@H]1OC(C)=O` [Wortmannin], the “scaled lipid accumulation score” value [6] was ≤ 0 and the “scaled lipid accumulation score” value [1] was ≤ 0.
`CCOC(=O)c1ncn2c1CN(C)C(=O)c1cc(N=[N+]=[N-])ccc1-2` was tested, and the “scaled lipid accumulation score” value [1] was ≤ -0.001.
`CC1=CCCC2C1(C)CCC(C)C2(C)CC/C(C)=C/Cn1c[n+](C)c2c(N)ncnc21` (stereo not given) [Agelasine (stereochemistry of diterpene unknown)] was tested, and the “scaled lipid accumulation score” value [1] was 0.317.
`COc1ccc(N(C(=O)Oc2c(C)cccc2C)c2ccnc(Nc3ccc(N4CCN(C)CC4)cc3)n2)c(OC)c1` was tested, and the “scaled lipid accumulation score” value [3] was 0.038, the “scaled lipid accumulation score” value [4] was 0.193 and the “scaled lipid accumulation score” value [5] was ≤ 0. For the same compound, the “scaled lipid accumulation score” value [6] was 0.656 and the “scaled lipid accumulation score” value [1] was 0.815 and 0.679.
In the case of `COc1ccc(-n2nc(C(F)(F)F)cc2-c2ccc(Cl)cc2)cc1`, the “scaled lipid accumulation score” value [1] was 0.006.
`COc1ccc(/C=C/C(=O)CC(=O)/C=C/c2ccc(OC)c(OC)c2)cc1OC` [Dimethoxycurcumin] was tested, and the “scaled lipid accumulation score” value [2] was ≤ 0.
